Test results reported in PubChem BioAssay (NCI).
Compounds without any hit were thinned out: in the full panel of roughly 83,000, 20% have a hit.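 For each line, cells grew in 96-well plates with the test compound present at a single concentration for 48 hours.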 The source made the active and inactive calls. The calls were made as follows: active = growth percent below 10; inactive = the rest.

System: HCC-2998 colon
Assay: NCI-60 one-dose screen, 48 h (100 = growth as untreated, 0 = no growth, -100 = all killed)
Details: 10 µM

Q: Which growth does the source give for C=CCOc1ccc2c(c1)CC=C1[C@@H]2CC[C@]2(C)C(=O)/C(=N/O)C[C@@H]12 here?
A: 74.8% (inactive)

Q: Which growth does the source give for O=C(N/N=C\c1cc(Cl)ccc1O)c1ccncc1 here?
A: 45.2% (inactive)

Q: With Cc1nc2cc(-n3c(-c4ccc(F)cc4)nc4ccccc4c3=O)ccc2n1Cc1ccccc1 as the compound, how does the growth read?
A: 61.7% (inactive)

Q: O=[N+]([O-])c1ccc2c(c1)Cc1cc(I)ccc1-2 was tested. Which growth did it give?
A: 103% (inactive)

System: KM12 colon
Assay: as above
Details: 10 µM

Q: CC(=O)/C(=C\c1ccc(Cl)cc1)c1ccccc1 was tested. Which growth did it give?
A: 10.1% (inactive)

Q: With COc1ccc2nc(NC(=O)Nc3c(F)cccc3F)sc2c1 as the compound, how does the growth read?
A: 112% (inactive)

Q: How did the growth turn out when COc1cc(Cn2c(-c3ccccc3)cc3c2-c2oncc2CC3)cc(OC)c1 was run?
A: 10.2% (inactive)

Q: For CCC(CCNc1cc(OC)cc2cccnc12)CN1C(=O)c2ccccc2C1=O (configuration not stated), which growth is on record?
A: 99% (inactive)

Q: CCOC(=O)c1sc(NC(=O)c2cc(OC)c(OC)c(OC)c2)nc1C was tested. Which growth did it give?
A: 99.3% (inactive)

Q: Which growth does the source give for C#CCNCCN1C(=O)c2ccc3c4c(ccc(c24)C1=O)C(=O)N(CCNCC#C)C3=O here?
A: 30.9% (inactive)

Q: CC(=O)Nc1nc(C)c(C(=O)NNC=O)s1 was tested. Which growth did it give?
A: 105% (inactive)

Q: How did the growth turn out when CCN(CCCNC(=O)Cc1cc(=O)oc2cc(N(C)C)ccc12)CCNc1ccnc2cc(Cl)ccc12 was run?
A: 92.7% (inactive)

Q: How did the growth turn out when Cc1nc(N)sc1Sc1nc2ccc(Cl)cc2c(=O)n1-c1ccc(Oc2ccccc2)cc1 was run?
A: 79.8% (inactive)

Q: With COc1ccc(-c2nnc(COc3ccc(NC(=O)Nc4cccc(C(F)(F)F)c4)cc3F)o2)cc1 as the compound, how does the growth read?
A: 24% (inactive)

Q: Cc1ccc(/C(CS(=O)(=O)c2ccc(C)cc2)=N\O)cc1 was tested. Which growth did it give?
A: 115% (inactive)

Q: How did the growth turn out when O=[N+]([O-])c1ccc(-c2nc(-c3ccccc3)c(-c3ccccc3)n2-c2ccccc2)cc1 was run?
A: 37% (inactive)

Q: For COc1ccc(NC(=O)CCn2cnc3c(cc(-c4ccccc4)n3-c3ccccc3)c2=O)cc1, which growth is on record?
A: 110% (inactive)

Q: CCCCCCCCCCCC(=O)NCCCN(C)C was tested. Which growth did it give?
A: 104% (inactive)

Q: With COc1ccc(S(=O)(=O)Nc2ccc(OCc3nnc(-c4ccc(Cl)cc4)o3)c(F)c2)cc1 as the compound, how does the growth read?
A: 56.3% (inactive)

Q: Which growth does the source give for Fc1ccc(-c2cc(C(Cl)Cl)no2)cc1 here?
A: 94.4% (inactive)

Q: Which growth does the source give for CCCc1c(C)nc2scc(-c3ccc(Cl)cc3)n2c1=O here?
A: 98.2% (inactive)

Q: How did the growth turn out when O=C(O)c1cc(C(F)(F)F)cc(C(F)(F)F)c1 was run?
A: 105% (inactive)

Q: For CC(=O)Nc1nc(C)c(C(=O)N/N=C/c2cccn2C)s1, which growth is on record?
A: 105% (inactive)

Q: For CCOc1cc(Br)c(C(C)NC(=O)c2cccc(OC)c2)cc1OCC (configuration not stated), which growth is on record?
A: 84.1% (inactive)

Q: CCN1CCN(c2ccc(Nc3ncnc4c3nnn4CCc3cc(OC)cc(OC)c3)cc2)CC1 was tested. Which growth did it give?
A: 99.1% (inactive)

Q: Which growth does the source give for CC(=O)OC1Oc2ccccc2-c2oc(=O)c(-c3cc(=O)oc4cc(O)ccc34)cc21 (configuration not stated) here?
A: 89.2% (inactive)

Q: Which growth does the source give for Cc1ccc(-c2cc(C(=O)Nc3ccc(S(=O)(=O)N4CCCCC4)cc3)[nH]n2)c(O)c1 here?
A: 45.1% (inactive)

Q: How did the growth turn out when COc1ccc(-c2csc(NC(=O)CO[N+](=O)[O-])n2)cc1 was run?
A: 95.8% (inactive)

Q: How did the growth turn out when CCN(CC)CCn1c(=N)n(CC(O)c2ccc(Cl)c(Cl)c2)c2ccccc21 (configuration not stated) was run?
A: 84.4% (inactive)

Q: Cc1cc(Nc2cccc(F)c2)nc(NCc2ccccc2)n1 was tested. Which growth did it give?
A: 14.1% (inactive)

Q: How did the growth turn out when CCOC(=O)[C@@H]1[C@H](c2ccccc2)[C@H]([N+](=O)[O-])[C@H](c2cn(-c3ccccc3)nc2C)N1Cc1ccccc1 was run?
A: 88% (inactive)

Q: How did the growth turn out when COc1ccc(C2C=C(c3ccc(Cl)cc3)N=C3SC=CN32)c(Br)c1 (configuration not stated) was run?
A: 62.3% (inactive)

Q: CCCc1ccnc(NS(=O)(=O)c2ccc(N)cc2)n1 was tested. Which growth did it give?
A: 74.9% (inactive)

Q: For O=C1/C(=C/c2cccs2)CCC/C1=C\c1cccs1, which growth is on record?
A: 65.6% (inactive)

Q: COc1cc(Nc2ccnc(N3CCN(c4ccnc5cc(Cl)ccc45)CC3)n2)cc(OC)c1 was tested. Which growth did it give?
A: 8.26% (active)

Q: How did the growth turn out when Clc1ccc(-c2nc(-c3cccs3)cn3ccnc23)cc1 was run?
A: 50.5% (inactive)

Q: Which growth does the source give for CCN1CCOC1C(C)C (configuration not stated) here?
A: 109% (inactive)

Q: For Cn1cnc([N+](=O)[O-])c1Sc1nnc(-c2ccccc2)c(-c2ccccc2)n1, which growth is on record?
A: 92.5% (inactive)

Q: For C=CCOc1ccc2c(c1)CC=C1[C@@H]2CC[C@]2(C)C(=O)/C(=N/O)C[C@@H]12, which growth is on record?
A: 57.9% (inactive)

Q: O=C(N/N=C\c1cc(Cl)ccc1O)c1ccncc1 was tested. Which growth did it give?
A: 53.6% (inactive)

Q: Cc1nc2cc(-n3c(-c4ccc(F)cc4)nc4ccccc4c3=O)ccc2n1Cc1ccccc1 was tested. Which growth did it give?
A: 18.7% (inactive)

Q: With O=[N+]([O-])c1ccc2c(c1)Cc1cc(I)ccc1-2 as the compound, how does the growth read?
A: 105% (inactive)
